Data reported in PubChem BioAssay (NCATS).
Inconclusive results are not listed. Active and inactive are the calls of the source. Calls follow the shape of the dose curve; as a rule, active = well fitted cell-killing curve with a large enough effect; inconclusive = small, poorly fitted or top-dose-only effect, or effect the other way; inactive = flat fitted curve, though single readings scatter.

These compounds were tested on Tov112D (assay: Primary qHTS to identify gynecologic anti-cancer compounds using libraries of approved drugs and bioactive compounds (AID 1345084; also: nearly all actives have a fitted effect of over 55% in size)). Conditions: Gynecologic cancer cell panel viability, ATPlite luminescence, 48 h; series mostly up to 57.5 µM; activity change, negative = cytotoxicity: at the top concentration.
Summary of the method: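 In this quantitative HTS, cell killing is estimated from loss of ATP-dependent luciferase light. Cells see five compound concentrations over a 48 h exposure.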
% is scaled to controls: 0 for no effect and ±100 for the full control effect; potency is read from the fitted curve at half-maximal effect.

Row | SMILES | Potency | activity change, negative = cytotoxicity
1 | Cc1cc(-c2nc3cc(F)ccc3s2)ccc1NC(=O)[C@@H](N)CCCCN | 15.8 µM (active) | 
2 | Cc1ccccc1CN1CCn2c1nc1c(c2=O)CN(Cc2ccccc2)CC1 |  | -3.15% (inactive)
3 | C=C(C)C(=O)O[C@H]1/C(C=O)=C\CC/C(CO)=C/[C@H]2OC(=O)C(=C)[C@@H]2[C@@H]1OC |  | 2.9% [at 38.5 µM] (inactive)
4 | C[C@@H]1CC[C@]2(C(=O)O)CC[C@]3(C)C(=CCC4[C@@]5(C)CC[C@H](O)[C@](C)(C(=O)O)C5CC[C@]43C)C2[C@]1(C)O (some centres undefined) |  | 0.377% [at 25.3 µM] (inactive)
5 | COc1ccnc(CS(=O)c2nc3cc(OC(F)F)ccc3[nH]2)c1OC (centres undefined) |  | 0.943% (inactive)
6 | COc1ccc(-c2cnc3c(-c4cccc5ncccc45)cnn3c2)cc1 |  | 15.6% (inactive)
7 | CC(C)(C)OC(=O)c1ncn2c1C(C)(C)Nc1ccccc1-2 |  | 1.69% (inactive)
8 | CN1CCN(C(=O)CN[C@@H]2C[C@H]2c2ccc(OCc3ccccc3)cc2)CC1 |  | 6.95% (inactive)
9 | CC(=O)OC/C(=C/C(=O)O)CC[C@@H]1C(C=O)=CC[C@@H]2C(C)(C)CCC[C@@]12C |  | -12.1% [at 38.5 µM] (inactive)
10 | O=C(COc1ccc2ccccc2c1Br)Nc1cccnc1 |  | -4.53% (inactive)
11 | O=C(Nc1ccc2[nH]c(=O)oc2c1)C(=O)N1CCC(Cc2ccc(F)cc2)CC1 |  | -0.544% (inactive)
12 | CC(=O)OC[C@]12[C@H](OC(C)=O)C(=O)[C@@H]3[C@@H](O)[C@@]14O[C@@]3(C)COC(=O)c1cccnc1[C@@H](C)[C@H](C)C(=O)O[C@@H]([C@H](O)[C@@H]2OC(C)=O)[C@]4(C)O |  | -21.5% [at 25.3 µM] (inactive)
13 | CCOc1ccc(-n2c(C(C)N(Cc3cccnc3)C(=O)Cc3ccc(F)c(C(F)(F)F)c3)nc3ncccc3c2=O)cc1 (centres undefined) |  | 0.888% (inactive)
14 | C=C1C(=O)OC2/C=C(\CO)CC/C=C(\C=O)C(O)C(OC(=O)C(C)CC)C12 (centres undefined) |  | -1.19% [at 38.5 µM] (inactive)
15 | Cc1ccc(N2CCN(S(=O)(=O)N3CCCCC3)CC2)c(C)c1 |  | 0.541% (inactive)
16 | C1=C/COCc2cc(ccc2OCCN2CCCC2)Nc2nccc(n2)-c2cccc(c2)COC/1 | 11.2 µM (active) | 
17 | Cn1ncnc1[C@@H]1c2n[nH]c(=O)c3cc(F)cc(c23)N[C@H]1c1ccc(F)cc1 |  | 0.251% (inactive)
18 | O=C(Cc1c(F)cccc1F)Nc1cc(OCc2ccc(Cl)cc2)ccn1 |  | 1.64% (inactive)
19 | CCOc1ccc(-n2c([C@@H](C)N(Cc3cccnc3)C(=O)Cc3ccc(OC(F)(F)F)cc3)nc3ncccc3c2=O)cc1 |  | 2.75% (inactive)
20 | C=C(C)C1=C[C@@]2(C)C(=CC1=O)CC[C@@H](O)[C@@H]2C |  | 1.05% (inactive)

Row | SMILES | Potency | activity change, negative = cytotoxicity
21 | C=C1/C(=C/C=C2\CCC[C@]3(C)[C@@H]([C@H](C)/C=C/[C@H](O)C4CC4)CC[C@@H]23)C[C@@H](O)C[C@@H]1O |  | 2.19% (inactive)
22 | CC(C)(C)c1ccc(C(=O)Nc2cc(Cl)c(Br)cc2C(=O)O)cc1 |  | -1.89% (inactive)
23 | COc1c(C(O)CC(C)C)ccc2c1C(=O)OCc1cc(C)cc(O)c1O2 (centres undefined) |  | -6.54% [at 38.5 µM] (inactive)
24 | O=C(NCC1(c2nc(-c3ccccc3)cs2)CCOCC1)c1cccc(-c2noc(C(F)(F)F)n2)c1 |  | 0.0217% (inactive)
25 | C/C=C/C=C/c1cc2c(C=O)c(O)c(CC=C(C)C)cc2o1 |  | 2.39% (inactive)
26 | Cc1ccc(N2CCN(CCC3NC(=O)c4ccccc43)CC2)cc1C (centres undefined) |  | 4.09% (inactive)
27 | CC(C)NC(=O)N1CC[C@H](N=C2Nc3cc(F)ccc3N(CC(F)F)c3ccc(Cl)cc32)C1 |  | -4.53% [at 11.6 µM] (inactive)
28 | COc1ccc(CCO[C@@H]2O[C@H](CO[C@H]3OC[C@](O)(CO)[C@H]3O)[C@@H](OC(=O)/C=C/c3ccc(O)c(O)c3)[C@H](O[C@@H]3O[C@@H](C)[C@H](O)[C@@H](O)[C@H]3O)[C@H]2O)cc1OC |  | -3.02% [at 25.3 µM] (inactive)
29 | CC(=O)OC1CC(C)C2(CCC3(CC(=O)OC3O)O2)C2(C)CCCC(C)(C)C12 (centres undefined) |  | 2.57% [at 25.3 µM] (inactive)
30 | Cc1noc(-c2ccc(-c3ccc(CC(=O)O)cc3)cc2)c1NC(=O)O[C@H](C)c1ccccc1Cl |  | 1.19% (inactive)
31 | CN1CCN(c2ccc(-c3cccc(CN4CCOCC4)c3)cc2NC(=O)c2c[nH]c(=O)cc2C(F)(F)F)CC1 |  | 9.65% [at 38.5 µM] (inactive)
32 | COc1cc(N(C)CCN(C)C)c(N)cc1Nc1nccc(-c2cn(C)c3ccccc23)n1 |  | 13.1% (inactive)
33 | C=C1/C(=C/C=C2\CCC[C@@]3(C)C2CCC3[C@H](C)/C=C/[C@@H](O)C2CC2)C[C@@H](O)C[C@@H]1O (some centres undefined) |  | 0.711% (inactive)
34 | CC(C)C(C)C(O)C1CC23CC(=O)C4(O)C(=C2CCC3C1C)C=CC1(O)CC(O)CCC14C (centres undefined) |  | -4.71% [at 25.3 µM] (inactive)
35 | O=C(NCC1CCN(Cc2cccc(Cl)c2)CC1)[C@@H]1CCCN(c2ncnc3c2nc2n3CCCC2)C1 |  | 0.923% (inactive)
36 | C=CC1(C)CC(O)C(C(=C)C(=O)OC)C(O)C1C(=C)CO (centres undefined) |  | -1.79% (inactive)
37 | C=C[C@](C)(O)CC[C@H]1C(C)=CC(=O)[C@H]2C(C)(C)CCC[C@]12C |  | -1.39% (inactive)
38 | Cn1c(SCC(=O)N2CCC[C@H]2C(=O)Nc2ccccc2-c2ccccc2)nc2ccccc21 |  | -0.91% (inactive)
39 | Cn1ncc2cc(-c3cnc(N)c(Cl)c3N3CCC4(CCNC4=O)CC3)ccc21 |  | 9.27% (inactive)
